Assay results: the supplement of paper PMC6555819

Tests used:
Assay in all cases: PBM binding z-score (relative to random genomic background probes); higher = stronger binding; sequences stand for … in GC…GCGATTGACAGCGTAGAATGAAGG
[1] = tested on: FXR:RXRa (NR concentration 270 nM, RXRa partner concentration 90 nM)
Outline: (§1)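 Custom Agilent 4×180K protein-binding microarrays carried double-stranded probes, each with a 34-nt variable region. These regions held direct-repeat seeds, single-nucleotide variants, half-site ablations and random human genomic background sequences. Ligand-free nuclear receptor dimers were incubated on the arrays for 1 h, antibodies against each partner (one per run) detected binding, and scanned fluorescence was regression-normalized. Binding z-scores take the random background probes as reference.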

[2] = tested on: LXRa:RXRa (NR concentration 270 nM, RXRa partner concentration 90 nM)
Outline: as §1

[3] = tested on: LXRa homodimer (NR concentration 270 nM)
Outline: as §1

[4] = tested on: LXRb:RXRa (NR concentration 270 nM, RXRa partner concentration 90 nM)
Outline: as §1

[5] = tested on: LXRb homodimer (NR concentration 270 nM)
Outline: as §1

[6] = tested on: PPARa:RXRa (NR concentration 270 nM, RXRa partner concentration 90 nM)
Outline: as §1

[7] = tested on: PPARg:RXRa (NR concentration 180 nM, RXRa partner concentration 90 nM)
Outline: as §1

[8] = tested on: PPARg:RXRa 270nM:90nM, anti-RXR (NR concentration 270 nM, RXRa partner concentration 90 nM)
Outline: as §1

[9] = tested on: PPARg:RXRa 30nM:10nM, anti-RXR (NR concentration 30 nM, RXRa partner concentration 10 nM)
Outline: as §1

[10] = tested on: PPARg:RXRa 90nM:30nM, anti-RXR (NR concentration 90 nM, RXRa partner concentration 30 nM)
Outline: as §1

[11] = tested on: PPARg:RXRa DBDmut IVT, anti-RXR (DBD mutation: RXRa K156A/R161A, NR concentration 270 nM, RXRa partner concentration 90 nM)
Outline: as §1

[12] = tested on: PPARg:RXRa IVT, anti-PPARg (NR concentration 270 nM, RXRa partner concentration 90 nM)
Outline: as §1

[13] = tested on: PPARg DBDmut:RXRa IVT, anti-PPARg (DBD mutation: PPARg1 K132A/R137A, NR concentration 270 nM, RXRa partner concentration 90 nM)
Outline: as §1

[14] = tested on: PPARg DBDmut IVT, anti-PPARg (DBD mutation: PPARg1 K132A/R137A, NR concentration 270 nM)
Outline: as §1

[15] = tested on: PPARg homodimer (NR concentration 180 nM)
Outline: as §1

[16] = tested on: PXR:RXRa (NR concentration 270 nM, RXRa partner concentration 90 nM)
Outline: as §1

[17] = tested on: PXR homodimer (NR concentration 270 nM)
Outline: as §1

[18] = tested on: RARa:RXR (NR concentration 270 nM, RXRa partner concentration 90 nM)
Outline: as §1

[19] = tested on: RARa homodimer (NR concentration 270 nM)
Outline: as §1

[20] = tested on: RARb:RXRa (NR concentration 270 nM, RXRa partner concentration 90 nM)
Outline: as §1

Row | Sequence | PBM binding z-score [1] | PBM binding z-score [2] | PBM binding z-score [3] | PBM binding z-score [4] | PBM binding z-score [5] | PBM binding z-score [6] | PBM binding z-score [7] | PBM binding z-score [8] | PBM binding z-score [9] | PBM binding z-score [10] | PBM binding z-score [11] | PBM binding z-score [12] | PBM binding z-score [13] | PBM binding z-score [14] | PBM binding z-score [15] | PBM binding z-score [16] | PBM binding z-score [17] | PBM binding z-score [18] | PBM binding z-score [19] | PBM binding z-score [20]
1 | TCTAATAGTTGATTAGGGCAACCGAAACAGCGGA | -0.0644 | 0.461 | -0.078 | 0.136 | -0.225 | 1.23 | 0.375 | 1.85 | 3.3 | 2.53 | 1.74 | 1.56 | 0.711 | 0.3 | 0.347 | 0.323 | -0.117 | 0.766 | -0.402 | 0.915
2 | CATAGCAGGCCAATCTGGGTCACTCAAGGCTTGA | 0.72 | 1.46 | -0.00669 | 0.604 | 0.0178 | 3.01 | 2.72 | 2.73 | 0.652 | 2.05 | 4.39 | 5.66 | -0.292 | -0.125 | 0.261 | 1.03 | -0.436 | 1.25 | -0.301 | 1.65
3 | TTACCAAGGTGAAAGGTCGTTGATGCACGCCTTG | 3.49 | 3.43 | 0.252 | 2.79 | -0.555 | 5.38 | 9.01 | 7.94 | 6.67 | 8.46 | 2.84 | 4.92 | 0.117 | -0.276 | 1.41 | 3.96 | 0.351 | 5.27 | 0.055 | 3.04
4 | AGTATGAGGTTAAGATCAGGGAAACAGAATACAT | 1.71 | 2.36 | 0.00803 | 1.84 | 0.314 | 3.08 | 1.76 | 1.45 | 0.773 | 1.12 | 0.462 | 1.01 | 0.752 | 1.37 | 1.32 | 1.15 | 0.499 | 1.84 | 0.731 | 1.98
5 | ACAATGAGGTTATTAAGATCAGGGAATTGCGGTC | 1.54 | 1.7 | 0.283 | 1.26 | 0.952 | 2.42 | 1.45 | 1.7 | 0.622 | 1.3 | 2.08 | 2.07 | 1.27 | 1.25 | 0.869 | 1.58 | 1.15 | 1.49 | 1.12 | 1.74
6 | AGAACGAGGGCACGCTGAGTGGATAGCAGAGTAG | 0.65 | 0.494 | -0.357 | -0.0395 | -1.03 | 1.77 | 1.99 | 1.64 | 0.26 | 1.29 | 4.13 | 3.9 | 0.715 | 0.00545 | 0.149 | 0.143 | -0.338 | 0.776 | -0.364 | 2.42
7 | GCTAGTTGGTCACTAAAAGGTCACACACCGGTCG | 3.49 | 4.28 | 4.38 | 4.27 | 0.864 | 4.44 | 2 | 3.69 | 0.993 | 2.6 | 1.75 | 3.25 | -0.266 | -0.384 | 4.15 | 5.01 | 1.59 | 5.91 | 1.48 | 4.49
8 | GCTATTAGTTGAGAGGGCAACCGAATGATTCTCG | 0.249 | 0.428 | 0.355 | 0.434 | -0.23 | 1.38 | 1.03 | 2.25 | 0.553 | 1.53 | 0.549 | 0.28 | 0.117 | -0.0279 | 0.87 | 0.651 | -0.0553 | 0.826 | 0.278 | 1.4
9 | CCTTACGGGTCACGAGGCTATAGCACGACGAGCG | 6.52 | 3.97 | 0.0117 | 3.26 | -0.222 | 5.83 | 6.52 | 5.91 | 2.64 | 4.4 | 3.61 | 4.78 | 0.556 | -0.248 | 1.81 | 3.26 | -0.243 | 4.45 | 0.264 | 4.23
10 | CCTACTGGGCCAGGGTCATTGATCAGTCAAAGCA | 2.51 | 2.16 | 0.0124 | 2.58 | -1.02 | 4.14 | 3.23 | 3.68 | 0.898 | 2.87 | 1.49 | 3.62 | -1.03 | -0.896 | 0.994 | 3.06 | 0.381 | 3.61 | -0.641 | 2.51
11 | ATCTCCAGGTAAAAGTTCAGTGAATCCCGAGGAT | 1.06 | 1.58 | 1.65 | 1.15 | 0.946 | 3.5 | 5.76 | 6.62 | 6.15 | 7.28 | 0.0885 | 2.31 | 1.68 | 1.01 | 1.84 | 2.4 | 1.88 | 2.14 | 1.07 | 2.6
12 | ATATGTAGGTTAGCTCGGGTCATTCAGACTAGGC | 2.55 | 4.5 | 1.52 | 2.65 | 0.733 | 4.08 | 4.25 | 3.8 | 1.34 | 3.09 | 6.41 | 6.32 | 1.69 | 1.22 | 2.02 | 4.79 | 1.22 | 3.11 | 0.826 | 2.09
13 | CGAACTAGGTCAAGGAAAGTGAATCTCCGCACGC | 2.69 | 1.93 | -0.152 | 1.2 | -0.225 | 4.55 | 7.18 | 6.18 | 3.7 | 5.66 | 7.89 | 8.29 | 1.18 | 0.515 | 1.22 | 0.813 | -0.499 | 1.62 | 0.0155 | 3.9
14 | CGAACTAGGTCAAGGTCAAAGTCGGTTTGTGCCA | 6.55 | 5.52 | 3.7 | 4.39 | 1.14 | 5.86 | 9.77 | 7.93 | 6.78 | 8.09 | 8.45 | 8.59 | 3.32 | 1.2 | 4.39 | 5.28 | 2.59 | 5.41 | 1.57 | 4.93
15 | GGAACGAGGGCATTCGAGTTGAAAGCATGGCGAT | 1.15 | 2.67 | -0.268 | 0.406 | -1.04 | 1.85 | 0.762 | 0.887 | -0.332 | 0.259 | 2.58 | 2.01 | -0.14 | -0.111 | 0.301 | 3.96 | 1.15 | 1.18 | -0.521 | 1.71
